Test results: article PMC7862700, “An all-to-all approach to the identification of sequence-specific readers for epigenetic DNA modifications on cytosine”

Key:
Experiment in all cases: DAPPL (digital affinity profiling via proximity ligation, sequencing); 10 mM Tris-HCl pH 7.5, 50 mM NaCl, 1 mM DTT, 4% glycerol, room temperature, 30 min; GST-TFs on glutathione beads, 16-mer random dsDNA library, 0.1% formaldehyde crosslink after washing; high values mean tight binding
Details in all cases: protein: recombinant; tags: N-terminal GST; dsDNA, one strand shown
[1] = target: T1, ERF (Homo sapiens, UniProt P50548 1-548)
T1 sequence: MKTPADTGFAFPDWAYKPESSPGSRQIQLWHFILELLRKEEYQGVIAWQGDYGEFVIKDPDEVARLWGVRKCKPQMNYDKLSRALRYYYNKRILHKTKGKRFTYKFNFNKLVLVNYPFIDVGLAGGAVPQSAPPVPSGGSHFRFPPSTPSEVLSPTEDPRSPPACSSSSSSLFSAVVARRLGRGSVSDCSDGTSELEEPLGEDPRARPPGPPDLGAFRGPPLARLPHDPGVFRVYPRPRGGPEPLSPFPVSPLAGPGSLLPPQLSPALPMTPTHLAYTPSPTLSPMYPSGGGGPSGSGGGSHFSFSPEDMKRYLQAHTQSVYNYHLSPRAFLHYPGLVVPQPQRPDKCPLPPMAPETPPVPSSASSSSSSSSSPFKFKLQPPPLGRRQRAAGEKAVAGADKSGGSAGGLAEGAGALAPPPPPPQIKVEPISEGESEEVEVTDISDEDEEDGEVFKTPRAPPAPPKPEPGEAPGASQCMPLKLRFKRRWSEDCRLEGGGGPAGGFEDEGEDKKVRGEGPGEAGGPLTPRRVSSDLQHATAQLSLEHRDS
Method in brief: (§1)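 After expression in yeast as GST fusions, human transcription factors were bound to glutathione beads, DNA-barcoded and mixed with a tag-only sample. The pools were incubated with 200 nmole of a 16-mer random double-stranded DNA library in Tris/NaCl/DTT/glycerol buffer (30 min, room temperature), washed and crosslinked with 0.1% formaldehyde. Proximity ligation with BsaI/T4 ligase ran for 1 h at 37 °C, before PCR amplification and sequencing on an Illumina NextSeq500. Binding signal is a hexamer's read frequency for a factor divided by its frequency for the tag-only sample.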

[2] = target: T2, ETV3L (Homo sapiens, UniProt Q6ZN32 1-361)
T2 sequence: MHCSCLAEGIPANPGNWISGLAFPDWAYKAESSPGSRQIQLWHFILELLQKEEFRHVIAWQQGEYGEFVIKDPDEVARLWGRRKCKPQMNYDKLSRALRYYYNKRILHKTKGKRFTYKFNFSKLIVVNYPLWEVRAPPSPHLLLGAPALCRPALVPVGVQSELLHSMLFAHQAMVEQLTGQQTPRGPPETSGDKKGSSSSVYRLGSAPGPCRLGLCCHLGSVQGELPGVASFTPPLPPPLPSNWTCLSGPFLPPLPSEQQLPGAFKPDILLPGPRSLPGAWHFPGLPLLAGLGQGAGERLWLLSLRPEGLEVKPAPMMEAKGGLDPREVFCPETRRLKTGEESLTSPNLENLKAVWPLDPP
Method in brief: as §1

[3] = target: T3, ETS2 (Homo sapiens, UniProt P15036 1-469)
T3 sequence: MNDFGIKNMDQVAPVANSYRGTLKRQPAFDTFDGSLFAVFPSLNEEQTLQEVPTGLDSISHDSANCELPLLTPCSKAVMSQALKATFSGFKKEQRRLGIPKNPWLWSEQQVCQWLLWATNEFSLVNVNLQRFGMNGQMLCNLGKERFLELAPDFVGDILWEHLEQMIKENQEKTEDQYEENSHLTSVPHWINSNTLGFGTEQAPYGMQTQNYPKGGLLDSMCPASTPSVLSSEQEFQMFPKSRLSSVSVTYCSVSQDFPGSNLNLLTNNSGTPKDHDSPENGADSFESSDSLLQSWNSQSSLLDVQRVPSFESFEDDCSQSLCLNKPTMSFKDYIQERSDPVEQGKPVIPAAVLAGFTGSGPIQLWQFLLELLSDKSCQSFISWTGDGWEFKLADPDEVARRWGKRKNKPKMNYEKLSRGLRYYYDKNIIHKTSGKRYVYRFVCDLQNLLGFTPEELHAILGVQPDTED
Method in brief: as §1

[4] = target: T4, SPDEF (Homo sapiens, UniProt O95238 1-335)
T4 sequence: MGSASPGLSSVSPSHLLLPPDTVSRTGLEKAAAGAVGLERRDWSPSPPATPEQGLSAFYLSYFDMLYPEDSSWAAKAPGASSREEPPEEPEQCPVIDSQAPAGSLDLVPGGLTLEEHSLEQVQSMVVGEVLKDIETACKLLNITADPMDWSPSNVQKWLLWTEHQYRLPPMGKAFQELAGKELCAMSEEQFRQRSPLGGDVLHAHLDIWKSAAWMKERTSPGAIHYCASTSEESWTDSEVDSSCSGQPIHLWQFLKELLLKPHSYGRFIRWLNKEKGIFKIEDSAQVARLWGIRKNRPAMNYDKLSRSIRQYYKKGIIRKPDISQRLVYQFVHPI
Method in brief: as §1

[5] = target: T5, ELF5 (Homo sapiens, UniProt Q9UKW6-2 1-255)
T5 sequence: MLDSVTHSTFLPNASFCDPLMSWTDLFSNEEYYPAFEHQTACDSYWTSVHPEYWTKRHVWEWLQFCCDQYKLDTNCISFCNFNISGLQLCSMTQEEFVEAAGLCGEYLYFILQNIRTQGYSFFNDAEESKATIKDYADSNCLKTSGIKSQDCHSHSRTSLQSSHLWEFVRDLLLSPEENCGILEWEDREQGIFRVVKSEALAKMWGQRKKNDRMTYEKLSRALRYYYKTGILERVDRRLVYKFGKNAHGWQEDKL
Method in brief: as §1

[6] = target: T6, ETV3 (Homo sapiens, UniProt P41162-2 1-143)
T6 sequence: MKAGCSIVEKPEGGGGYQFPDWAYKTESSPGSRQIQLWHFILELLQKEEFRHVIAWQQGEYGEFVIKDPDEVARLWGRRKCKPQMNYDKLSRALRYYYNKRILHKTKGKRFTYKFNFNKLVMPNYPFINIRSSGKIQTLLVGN
Method in brief: as §1

[7] = target: ETV6 (Homo sapiens, UniProt P41212 1-452)
Method in brief: as §1

[8] = target: T7, ETV7 (Homo sapiens, UniProt Q9Y603 1-341)
T7 sequence: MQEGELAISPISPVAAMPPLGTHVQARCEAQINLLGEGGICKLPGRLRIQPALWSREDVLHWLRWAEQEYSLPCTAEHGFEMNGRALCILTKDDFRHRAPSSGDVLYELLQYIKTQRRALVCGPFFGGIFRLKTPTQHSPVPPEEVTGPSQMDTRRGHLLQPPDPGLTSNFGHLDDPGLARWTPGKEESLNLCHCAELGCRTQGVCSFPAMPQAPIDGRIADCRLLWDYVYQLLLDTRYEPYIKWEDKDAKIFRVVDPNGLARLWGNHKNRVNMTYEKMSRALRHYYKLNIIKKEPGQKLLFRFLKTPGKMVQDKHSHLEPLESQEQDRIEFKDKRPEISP
Method in brief: as §1

Chain of ETV6 (P41212 whole entry): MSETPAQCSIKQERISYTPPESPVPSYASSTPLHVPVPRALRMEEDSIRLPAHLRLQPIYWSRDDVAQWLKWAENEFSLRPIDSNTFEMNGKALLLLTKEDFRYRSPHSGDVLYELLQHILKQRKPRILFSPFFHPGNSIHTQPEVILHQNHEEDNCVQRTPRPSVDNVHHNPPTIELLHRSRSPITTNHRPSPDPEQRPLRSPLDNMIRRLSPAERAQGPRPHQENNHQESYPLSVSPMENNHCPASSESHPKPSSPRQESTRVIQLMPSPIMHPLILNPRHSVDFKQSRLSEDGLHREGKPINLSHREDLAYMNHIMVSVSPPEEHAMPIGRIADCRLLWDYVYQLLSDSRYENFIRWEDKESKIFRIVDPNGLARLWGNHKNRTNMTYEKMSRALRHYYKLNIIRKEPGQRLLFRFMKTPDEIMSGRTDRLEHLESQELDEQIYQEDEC

Sequence: CATGCC
- binding signal [1]: 1.12 fold enrichment (6-mer frequency, TF over GST control)
- binding signal [2]: 1 fold enrichment (6-mer frequency, TF over GST control)
- binding signal [3]: 1.05 fold enrichment (6-mer frequency, TF over GST control)
- binding signal [4]: 1.09 fold enrichment (6-mer frequency, TF over GST control)
- binding signal [5]: 1.05 fold enrichment (6-mer frequency, TF over GST control)
- binding signal [6]: 1.22 fold enrichment (6-mer frequency, TF over GST control)
- binding signal [7]: 1.15 fold enrichment (6-mer frequency, TF over GST control)

Sequence: AGGTAT
- binding signal [1]: 1.16 fold enrichment (6-mer frequency, TF over GST control)
- binding signal [2]: 1.02 fold enrichment (6-mer frequency, TF over GST control)
- binding signal [3]: 1 fold enrichment (6-mer frequency, TF over GST control)
- binding signal [4]: 1.12 fold enrichment (6-mer frequency, TF over GST control)
- binding signal [8]: 1.12 fold enrichment (6-mer frequency, TF over GST control)
- binding signal [6]: 1.11 fold enrichment (6-mer frequency, TF over GST control)
- binding signal [7]: 1.01 fold enrichment (6-mer frequency, TF over GST control)

Sequence: CAAAGC
- binding signal [1]: 1.13 fold enrichment (6-mer frequency, TF over GST control)
- binding signal [2]: 1.07 fold enrichment (6-mer frequency, TF over GST control)
- binding signal [3]: 1 fold enrichment (6-mer frequency, TF over GST control)
- binding signal [4]: 1.06 fold enrichment (6-mer frequency, TF over GST control)
- binding signal [5]: 1.01 fold enrichment (6-mer frequency, TF over GST control)
- binding signal [6]: 1.08 fold enrichment (6-mer frequency, TF over GST control)
- binding signal [7]: 1.08 fold enrichment (6-mer frequency, TF over GST control)

Sequence: TTGCGT
- binding signal [1]: 1.21 fold enrichment (6-mer frequency, TF over GST control)
- binding signal [2]: 1.03 fold enrichment (6-mer frequency, TF over GST control)
- binding signal [3]: 1.08 fold enrichment (6-mer frequency, TF over GST control)
- binding signal [4]: 1.03 fold enrichment (6-mer frequency, TF over GST control)
- binding signal [5]: 1.03 fold enrichment (6-mer frequency, TF over GST control)
- binding signal [6]: 1.03 fold enrichment (6-mer frequency, TF over GST control)
- binding signal [7]: 1.13 fold enrichment (6-mer frequency, TF over GST control)

Sequence: TAGGTT
- binding signal [1]: 1.06 fold enrichment (6-mer frequency, TF over GST control)
- binding signal [2]: 1.08 fold enrichment (6-mer frequency, TF over GST control)
- binding signal [3]: 1.06 fold enrichment (6-mer frequency, TF over GST control)
- binding signal [4]: 1.17 fold enrichment (6-mer frequency, TF over GST control)
- binding signal [5]: 1.06 fold enrichment (6-mer frequency, TF over GST control)
- binding signal [6]: 1.14 fold enrichment (6-mer frequency, TF over GST control)
- binding signal [7]: 1.16 fold enrichment (6-mer frequency, TF over GST control)

Sequence: TCTACA
- binding signal [1]: 1.31 fold enrichment (6-mer frequency, TF over GST control)
- binding signal [2]: 1.21 fold enrichment (6-mer frequency, TF over GST control)
- binding signal [3]: 1.29 fold enrichment (6-mer frequency, TF over GST control)
- binding signal [4]: 1.27 fold enrichment (6-mer frequency, TF over GST control)
- binding signal [5]: 1.19 fold enrichment (6-mer frequency, TF over GST control)
- binding signal [6]: 1.18 fold enrichment (6-mer frequency, TF over GST control)
- binding signal [7]: 1.19 fold enrichment (6-mer frequency, TF over GST control)

Sequence: TCACAA
- binding signal [1]: 1.23 fold enrichment (6-mer frequency, TF over GST control)
- binding signal [2]: 1.14 fold enrichment (6-mer frequency, TF over GST control)
- binding signal [3]: 1.23 fold enrichment (6-mer frequency, TF over GST control)
- binding signal [4]: 1.19 fold enrichment (6-mer frequency, TF over GST control)
- binding signal [5]: 1.11 fold enrichment (6-mer frequency, TF over GST control)
- binding signal [6]: 1.08 fold enrichment (6-mer frequency, TF over GST control)
- binding signal [7]: 1.03 fold enrichment (6-mer frequency, TF over GST control)

Sequence: GATCCC
- binding signal [1]: 1.3 fold enrichment (6-mer frequency, TF over GST control)
- binding signal [2]: 1.2 fold enrichment (6-mer frequency, TF over GST control)
- binding signal [3]: 1.11 fold enrichment (6-mer frequency, TF over GST control)
- binding signal [4]: 1.27 fold enrichment (6-mer frequency, TF over GST control)
- binding signal [5]: 1.1 fold enrichment (6-mer frequency, TF over GST control)
- binding signal [6]: 1.11 fold enrichment (6-mer frequency, TF over GST control)
- binding signal [7]: 1.12 fold enrichment (6-mer frequency, TF over GST control)

Sequence: CAACGC
- binding signal [1]: 1.05 fold enrichment (6-mer frequency, TF over GST control)
- binding signal [2]: 1.07 fold enrichment (6-mer frequency, TF over GST control)
- binding signal [3]: 1.07 fold enrichment (6-mer frequency, TF over GST control)
- binding signal [4]: 1.08 fold enrichment (6-mer frequency, TF over GST control)
- binding signal [8]: 1.09 fold enrichment (6-mer frequency, TF over GST control)
- binding signal [7]: 1.03 fold enrichment (6-mer frequency, TF over GST control)

Sequence: GGATCC
- binding signal [1]: 1.06 fold enrichment (6-mer frequency, TF over GST control)
- binding signal [2]: 1.15 fold enrichment (6-mer frequency, TF over GST control)
- binding signal [3]: 1.22 fold enrichment (6-mer frequency, TF over GST control)
- binding signal [4]: 2.07 fold enrichment (6-mer frequency, TF over GST control)
- binding signal [5]: 1.13 fold enrichment (6-mer frequency, TF over GST control)
- binding signal [6]: 1.13 fold enrichment (6-mer frequency, TF over GST control)
- binding signal [7]: 1.08 fold enrichment (6-mer frequency, TF over GST control)
